The nature of experiment [1]: ATG_GRE_CIS: Attagene CIS-FACTORIAL HepG2 Assay for human Glucocorticoid Response Elements (GRE) (AID 2282947). Particulars: HepG2 GRE cis-reporter, Attagene multiplex mRNA; actives raise or lower the signal. An outline of the steps: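 Cells (HepG2) bearing transfected cis-promoter reporter transcription units were treated with chemical for 24 hours. Reporter mRNA was measured via RT-PCR with capillary electrophoresis, and activity was fitted in both directions relative to DMSO.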

Experiment [2] in a line: ATG_ISRE_CIS: Attagene CIS-FACTORIAL HepG2 Assay for human Interferon Regulatory Factor 1 (IRF1) binding to an Interferon-Stimulated Response Element (ISRE) (AID 2282948). Particulars: HepG2 ISRE cis-reporter (Attagene), mRNA transcription readout; actives raise or lower the signal. In short, it runs like this: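 Endogenous transcription factor activity read as reporter transcript abundance via RT-PCR and capillary electrophoresis. HepG2 cells transiently transfected, 24 h chemical exposure. Gain or loss fitted against DMSO baseline.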

Experiment [3] in a line: ATG_M_32_CIS: Attagene CIS-FACTORIAL HepG2 Assay for M32 Transcription Factor (Internal Marker) (AID 2282949).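 Further: background control marker of the multiplexed CIS panel rather than a real target.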 The settings on record: HepG2 Attagene cis-factorial M32 reporter, mRNA; actives raise or lower the signal. In short, it runs like this:
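HepG2 transfectants (cis-regulated reporter transcription units) dosed 24 h. Reporter mRNA by RT-PCR plus CE, analysed as gain or loss relative to DMSO.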

A short description of experiment [4]: ATG_M_06_CIS: Attagene CIS-FACTORIAL HepG2 Assay for M06 Transcription Factor (Internal Marker) (AID 2282950). The settings on record: HepG2 Attagene CIS-FACTORIAL M06 internal marker reporter; actives raise or lower the signal. In short, it runs like this:
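Steps: transfect HepG2 with multiplexed cis-element reporter constructs; dose chemical 24 h; extract RNA with DNase treatment; reverse-transcribe, PCR-amplify, 6-FAM label, HpaI digest; separate fragments by capillary electrophoresis. Activity fitted both directions versus DMSO.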

For experiment [5], the target named is Hypoxia-inducible factor 1-alpha (Homo sapiens) (UniProt Q16665). Description: ATG_HIF1a_CIS: Attagene CIS-FACTORIAL HepG2 Assay for human Hypoxia Inducible Factor 1 (HIF1A) (AID 2282951). The settings on record: HepG2 Attagene cis-factorial HIF1a reporter transcription; actives raise or lower the signal. An outline of the steps:
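HepG2, transient cis-reporter library, 24 h dosing. RNA → RT (oligo dT) → PCR → 6-FAM primer extension → HpaI → CE. Bidirectional curve fit vs DMSO.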

For experiment [6], the target named is Hepatocyte nuclear factor 6 (Homo sapiens) (UniProt Q9UBC0). Description: ATG_HNF6_CIS: Attagene CIS-FACTORIAL HepG2 Assay for human Hepatocyte Nuclear Factor 6 (HNF6) (AID 2282952). Particulars: HepG2 Attagene cis-factorial HNF6 reporter transcription; actives raise or lower the signal. In short, it runs like this: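 Endogenous transcription factor activity in human HepG2 liver cells was captured through cis-regulated reporter constructs. After 24 h treatment, reporter mRNA was measured by RT-PCR with capillary electrophoresis, and activity was fitted in both directions relative to DMSO.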

Experiment [7] has as its target Heat shock factor protein 1 (Homo sapiens) (UniProt Q00613). Description: ATG_HSE_CIS: Attagene CIS-FACTORIAL HepG2 Assay for human Heat Shock Transcription Factor 1 (HSE) (AID 2282953). The settings on record: HepG2 HSE cis-reporter, Attagene RNA transcription; actives raise or lower the signal. In short, it runs like this:
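Cells were transfected with cis-element-driven reporter constructs, dosed for 24 h, then total RNA was reverse-transcribed and reporter cDNA amplified, FAM-labelled and digested with HpaI. Fragments were resolved by capillary electrophoresis; gain or loss was fitted against DMSO.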

Experiment [8] can be described thus: ATG_MRE_CIS: Attagene CIS-FACTORIAL HepG2 Assay for human Metal Responsive Element (MRE) (AID 2282954). The settings on record: HepG2 MRE cis-reporter transcription, Attagene multiplex; actives raise or lower the signal. An outline of the steps:
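Cells were transfected with cis-promoter reporter transcription units, then dosed for 24 h. RNA was reverse-transcribed, amplified, fluorescently labelled and resolved by capillary electrophoresis, and activity was fitted in both directions relative to DMSO.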

Experiment [9] deals with Paired box protein Pax-6 (Homo sapiens) (UniProt P26367). Description: ATG_Pax6_CIS: Attagene CIS-FACTORIAL HepG2 Assay for human Paired Box 6 (PAX6) (AID 2282956). The settings on record: HepG2 CIS-FACTORIAL PAX6 reporter transcription, RNA readout; actives raise or lower the signal. In short, it runs like this:
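Read-out is reporter transcript level, measured by RT-PCR with fluorescent primer extension and capillary electrophoresis after 24 h dosing of transfected HepG2 cells. Activity in either direction fitted relative to DMSO control.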

Experiment [10] in a line: ATG_PXRE_CIS: Attagene CIS-FACTORIAL HepG2 Assay for human Pregnane X Receptor Element (PXRE) (AID 2282957). The settings on record: HepG2 Attagene CIS-FACTORIAL PXRE reporter, mRNA; actives raise or lower the signal. In short, it runs like this: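 Endogenous transcription factor activity in HepG2 was gauged through induction of reporter mRNA driven by a cis-regulating promoter element, sampled 24 h post-treatment. Activity was fitted in both directions against DMSO negative control.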

Experiment [11] can be described thus: ATG_PPRE_CIS: Attagene CIS-FACTORIAL HepG2 Assay for human Peroxisome Proliferator-activated Response Element (PPRE) (AID 2282958). Particulars: HepG2 PPRE cis-element reporter, Attagene transcription factor profiling; actives raise or lower the signal. An outline of the steps:
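Transcript-level reporter induction in transfected HepG2 cells after 24 h chemical exposure, quantified by fluorescence from RT-PCR products separated by capillary electrophoresis.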

Experiment [12] is described as follows: ATG_RORE_CIS: Attagene CIS-FACTORIAL HepG2 Assay for human RAR-related Orphan Receptor Element (RORE) (AID 2282959). Particulars: HepG2 Attagene cis-factorial RORE reporter, mRNA; actives raise or lower the signal. In short, it runs like this: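 Multiplexed reporter assay measuring mRNA induction from a cis promoter element in transiently transfected HepG2 cells after 24 h treatment. Detection via RT-PCR and capillary electrophoresis fluorescence; DMSO serves as baseline.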

Experiment [13] is described as follows: ATG_Sox_CIS: Attagene CIS-FACTORIAL HepG2 Assay for human SRY-box transcription factor (SOX) (AID 2282960). The settings on record: HepG2 Attagene cis-factorial SOX reporter, mRNA; actives raise or lower the signal. In short, it runs like this: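 Cells were transfected with reporter constructs under cis-regulatory promoters, then exposed to chemicals for 24 h. Reporter transcripts were quantified by fluorescence after RT-PCR and capillary electrophoresis; activity was fitted in both directions against DMSO.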

In experiment [14] the target is Transcription factor Sp1 (Homo sapiens) (UniProt P08047). Description: ATG_Sp1_CIS: Attagene CIS-FACTORIAL HepG2 Assay for human Specificity Protein 1 (Sp1) (AID 2282961). Particulars: HepG2 Sp1 cis-reporter transcription, actives raise or lower the signal. In short, it runs like this: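 Measures mRNA induction of an Sp1-linked reporter in HepG2 cells 24 h post-dosing. Multiplexed reporters read by RT-PCR and capillary electrophoresis; DMSO serves as negative control and baseline.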

The nature of experiment [15]: ATG_SREBP_CIS: Attagene CIS-FACTORIAL HepG2 Assay for human Sterol Regulatory Element Binding (SREBP) (AID 2282962). The settings on record: HepG2 Attagene cis-factorial SREBP reporter, mRNA; actives raise or lower the signal. In short, it runs like this: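 Endogenous SREBP activity read as cis-element-driven reporter transcript in transiently transfected HepG2, 24 h post-dosing; quantified via RT-PCR plus capillary electrophoresis of fluorescent fragments. Gain or loss of signal fitted relative to DMSO baseline.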

Experiment [16] concerns the target Signal transducer and activator of transcription 3 (Homo sapiens) (UniProt P40763). Description: ATG_STAT3_CIS: Attagene CIS-FACTORIAL HepG2 Assay for human Signal Transducer and Activator of Transcription 3 (STAT3) (AID 2282963). The settings on record: HepG2, Attagene cis-factorial STAT3 reporter transcription; actives raise or lower the signal. In short, it runs like this:
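HepG2, MRTU-transfected, 24 h dosing. RNA → RT → PCR → FAM label → HpaI → CE. Bidirectional fit vs DMSO.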

The nature of experiment [17]: ATG_TA_CIS: Attagene CIS-FACTORIAL HepG2 Assay for human TA Basal Promoter (AID 2282964). The settings on record: HepG2 Attagene CIS-factorial TA basal promoter reporter; actives raise or lower the signal. In short, it runs like this:
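Steps: transfect HepG2 with MRTUs; dose 24 h; isolate RNA, DNase-treat, reverse-transcribe; PCR and FAM-label reporter cDNA; digest with HpaI 2h at 37 C; run capillary electrophoresis. Activity fitted both directions against DMSO.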

Experiment [18] in a line: ATG_TCF_b_cat_CIS: Attagene CIS-FACTORIAL HepG2 Assay for human T-Cell-Factor with beta-catenin (TCF/b-cat) (AID 2282965). Particulars: HepG2 TCF/beta-catenin cis-reporter transcription, actives raise or lower the signal. An outline of the steps: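 Using capillary electrophoresis as the read-out, labelled reporter cDNA fragments from transiently transfected HepG2 were sized and quantified. Exposure lasted 24 hours; activity in either direction was referenced to DMSO.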

The nature of experiment [19]: ATG_PBREM_CIS: Attagene CIS-FACTORIAL HepG2 Assay for human Phenobarbital-responsive Enhancer Module (PBREM) (AID 2282955). Particulars: HepG2 PBREM cis-reporter, Attagene multiplexed transcription; actives raise or lower the signal. An outline of the steps:
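HepG2, transient MRTU transfection, 24 h dosing; RNA → oligo(dT) RT → PCR → 6-FAM extension → HpaI → CE. Bidirectional fit vs DMSO.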

What is called AC50 is the midpoint of the concentration-response curve, whichever way the signal moves.

Calls of active or inactive are those of the source. How the source made its calls: active means hit-call score of the fitted dose curve at least 0.9, where 1 is the maximum; inactive means score below 0.9.

Chain of Hypoxia-inducible factor 1-alpha (Homo sapiens) (Q16665 whole entry, looked up): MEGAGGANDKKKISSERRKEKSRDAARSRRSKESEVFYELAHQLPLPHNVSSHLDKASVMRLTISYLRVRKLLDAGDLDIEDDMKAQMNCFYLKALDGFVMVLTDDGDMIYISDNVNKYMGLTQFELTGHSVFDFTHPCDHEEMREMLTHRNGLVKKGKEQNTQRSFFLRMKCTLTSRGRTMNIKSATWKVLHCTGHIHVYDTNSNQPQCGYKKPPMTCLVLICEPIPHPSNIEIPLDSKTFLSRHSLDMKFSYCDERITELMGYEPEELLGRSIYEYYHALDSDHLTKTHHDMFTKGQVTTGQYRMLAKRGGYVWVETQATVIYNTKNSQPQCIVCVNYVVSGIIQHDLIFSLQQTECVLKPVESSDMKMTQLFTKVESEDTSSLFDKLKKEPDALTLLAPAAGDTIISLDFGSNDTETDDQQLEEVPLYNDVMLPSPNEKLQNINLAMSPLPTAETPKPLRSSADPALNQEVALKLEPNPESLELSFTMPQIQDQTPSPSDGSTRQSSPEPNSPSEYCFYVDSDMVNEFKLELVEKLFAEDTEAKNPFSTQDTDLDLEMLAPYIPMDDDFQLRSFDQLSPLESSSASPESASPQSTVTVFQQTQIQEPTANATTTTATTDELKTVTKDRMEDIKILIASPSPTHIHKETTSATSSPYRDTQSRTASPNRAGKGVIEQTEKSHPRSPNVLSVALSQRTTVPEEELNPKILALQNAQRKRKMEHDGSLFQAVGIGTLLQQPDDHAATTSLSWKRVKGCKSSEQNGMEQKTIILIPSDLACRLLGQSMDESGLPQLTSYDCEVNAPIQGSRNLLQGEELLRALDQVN
Chain of Transcription factor Sp1 (Homo sapiens) (P08047 whole entry, looked up): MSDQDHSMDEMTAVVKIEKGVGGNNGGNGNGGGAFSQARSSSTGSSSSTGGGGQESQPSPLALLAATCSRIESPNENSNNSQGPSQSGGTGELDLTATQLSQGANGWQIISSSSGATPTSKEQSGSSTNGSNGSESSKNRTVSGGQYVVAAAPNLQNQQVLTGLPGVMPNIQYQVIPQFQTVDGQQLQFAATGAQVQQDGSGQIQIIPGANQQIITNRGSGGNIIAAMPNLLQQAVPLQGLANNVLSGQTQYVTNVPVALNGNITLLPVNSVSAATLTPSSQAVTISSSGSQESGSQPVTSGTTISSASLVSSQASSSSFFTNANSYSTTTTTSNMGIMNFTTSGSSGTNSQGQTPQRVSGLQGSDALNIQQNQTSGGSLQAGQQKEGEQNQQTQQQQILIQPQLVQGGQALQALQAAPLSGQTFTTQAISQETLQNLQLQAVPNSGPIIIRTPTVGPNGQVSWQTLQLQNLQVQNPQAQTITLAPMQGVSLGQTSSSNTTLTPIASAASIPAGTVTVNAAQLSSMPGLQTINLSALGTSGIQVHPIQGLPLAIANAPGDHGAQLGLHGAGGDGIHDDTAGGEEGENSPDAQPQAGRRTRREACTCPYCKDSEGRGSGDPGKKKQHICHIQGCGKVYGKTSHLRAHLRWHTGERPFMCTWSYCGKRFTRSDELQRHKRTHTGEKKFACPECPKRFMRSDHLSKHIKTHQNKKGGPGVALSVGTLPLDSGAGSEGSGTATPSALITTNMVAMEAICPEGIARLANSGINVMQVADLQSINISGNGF
Chain of Paired box protein Pax-6 (Homo sapiens) (P26367 whole entry, looked up): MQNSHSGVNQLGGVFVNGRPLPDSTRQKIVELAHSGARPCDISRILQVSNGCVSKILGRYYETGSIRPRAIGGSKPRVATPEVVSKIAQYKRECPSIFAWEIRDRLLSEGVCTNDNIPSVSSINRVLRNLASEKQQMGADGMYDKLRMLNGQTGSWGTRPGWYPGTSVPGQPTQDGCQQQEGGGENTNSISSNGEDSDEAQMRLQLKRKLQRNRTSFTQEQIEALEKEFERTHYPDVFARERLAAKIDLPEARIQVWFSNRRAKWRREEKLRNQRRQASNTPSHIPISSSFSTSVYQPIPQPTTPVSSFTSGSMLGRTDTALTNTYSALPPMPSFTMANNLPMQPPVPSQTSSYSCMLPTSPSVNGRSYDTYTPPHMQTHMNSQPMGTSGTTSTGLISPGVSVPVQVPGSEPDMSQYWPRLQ
Chain of Hepatocyte nuclear factor 6 (Homo sapiens) (Q9UBC0 whole entry, looked up): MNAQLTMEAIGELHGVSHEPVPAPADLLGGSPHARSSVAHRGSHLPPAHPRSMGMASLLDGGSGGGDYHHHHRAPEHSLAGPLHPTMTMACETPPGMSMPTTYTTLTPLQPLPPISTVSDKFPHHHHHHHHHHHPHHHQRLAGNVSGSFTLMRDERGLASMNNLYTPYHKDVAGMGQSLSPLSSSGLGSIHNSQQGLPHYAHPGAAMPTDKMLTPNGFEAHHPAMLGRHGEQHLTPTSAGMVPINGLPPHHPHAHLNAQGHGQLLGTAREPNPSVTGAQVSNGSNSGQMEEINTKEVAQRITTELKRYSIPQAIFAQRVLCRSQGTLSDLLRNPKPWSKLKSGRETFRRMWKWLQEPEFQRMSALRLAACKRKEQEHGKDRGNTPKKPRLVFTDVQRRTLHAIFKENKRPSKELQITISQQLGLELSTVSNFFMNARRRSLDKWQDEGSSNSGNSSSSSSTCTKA
Chain of Heat shock factor protein 1 (Homo sapiens) (Q00613 whole entry, looked up, the tested form may be a part): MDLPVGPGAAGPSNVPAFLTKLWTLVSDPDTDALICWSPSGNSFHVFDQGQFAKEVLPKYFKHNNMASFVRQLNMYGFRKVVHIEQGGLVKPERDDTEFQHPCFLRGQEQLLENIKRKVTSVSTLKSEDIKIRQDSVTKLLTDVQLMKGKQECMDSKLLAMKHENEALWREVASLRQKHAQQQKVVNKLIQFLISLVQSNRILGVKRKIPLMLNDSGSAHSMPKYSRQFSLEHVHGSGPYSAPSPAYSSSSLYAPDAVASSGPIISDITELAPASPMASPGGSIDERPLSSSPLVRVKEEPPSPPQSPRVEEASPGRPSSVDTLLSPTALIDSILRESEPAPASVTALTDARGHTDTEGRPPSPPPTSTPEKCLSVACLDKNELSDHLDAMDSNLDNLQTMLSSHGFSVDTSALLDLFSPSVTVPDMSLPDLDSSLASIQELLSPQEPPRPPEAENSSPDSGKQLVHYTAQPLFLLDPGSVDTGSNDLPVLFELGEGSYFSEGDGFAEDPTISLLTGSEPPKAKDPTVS
Chain of Signal transducer and activator of transcription 3 (Homo sapiens) (P40763 whole entry, looked up): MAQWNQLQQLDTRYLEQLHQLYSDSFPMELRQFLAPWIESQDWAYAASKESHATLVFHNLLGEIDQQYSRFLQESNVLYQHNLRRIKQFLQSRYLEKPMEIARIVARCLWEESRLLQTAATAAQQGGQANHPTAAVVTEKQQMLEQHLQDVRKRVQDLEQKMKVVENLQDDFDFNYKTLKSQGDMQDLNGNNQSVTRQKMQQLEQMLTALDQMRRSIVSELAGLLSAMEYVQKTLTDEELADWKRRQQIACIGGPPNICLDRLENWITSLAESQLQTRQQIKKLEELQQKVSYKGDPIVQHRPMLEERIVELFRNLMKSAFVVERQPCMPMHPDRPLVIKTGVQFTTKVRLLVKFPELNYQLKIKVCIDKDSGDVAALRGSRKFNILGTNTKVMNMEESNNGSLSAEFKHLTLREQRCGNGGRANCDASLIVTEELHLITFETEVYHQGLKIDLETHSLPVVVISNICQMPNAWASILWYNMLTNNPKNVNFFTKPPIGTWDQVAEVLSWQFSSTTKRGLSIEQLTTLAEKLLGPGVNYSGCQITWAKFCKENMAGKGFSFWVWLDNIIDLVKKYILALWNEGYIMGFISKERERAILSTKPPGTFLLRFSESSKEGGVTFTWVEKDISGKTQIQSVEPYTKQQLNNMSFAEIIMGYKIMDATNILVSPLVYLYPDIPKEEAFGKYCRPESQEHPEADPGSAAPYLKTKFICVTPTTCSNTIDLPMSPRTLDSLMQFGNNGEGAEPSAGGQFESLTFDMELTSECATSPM

Regarding `CC(CN=Cc1ccccc1O)N=Cc1ccccc1O` (centres undefined), the result in experiment [1], in experiment [2], in [3], in [4], in experiment [6] and in [7] was inactive. Moreover, the outcome in experiment [9], in [10], in experiment [11], in experiment [12], in experiment [13] and in [14] was inactive. The compound was called inactive in [15], in [16], in experiment [17] and in experiment [18]. The AC50 in [5] is 72.3 µM (active); in [8] it was 26.8 µM (active).
Turning to `Cc1ncc[nH]1`, the compound was classed as inactive in [1], in experiment [2], in experiment [4], in experiment [5], in experiment [6] and in [7]. Also, the result in experiment [8], in experiment [9], in experiment [10], in [11], in [12] and in experiment [13] was inactive. Moreover, the call in experiment [14], in experiment [15], in experiment [16], in [17] and in experiment [18] was inactive.
Turning to `Cc1ccc(S(N)(=O)=O)cc1`, the result in [1], in experiment [2], in experiment [5], in experiment [6], in [7] and in experiment [8] was inactive. Also, the compound was classed as inactive in [9], in experiment [10], in experiment [13], in experiment [14], in experiment [15] and in [18].
Consider `CC(=O)C1(C)CC2=C(CCCC2(C)C)CC1C` (centres undefined), for which the outcome in [1], in experiment [3], in experiment [4], in [5], in [7] and in experiment [13] was inactive. The compound was classed as inactive in experiment [16] and in [17]. For the same compound, the AC50 in experiment [2] is 152 µM (active); in [6], 134 µM (active); in experiment [8], 160 µM (active); in experiment [10] it was 25.6 µM (active); in experiment [11] it was 100 µM (active); in [12], 74.4 µM (active). The AC50 in [14] was 162 µM (active); in experiment [15] it was 85.8 µM (active).
For the compound `OC[C@H]1O[C@@H]2O[C@H]3[C@H](O)[C@@H](O)[C@@H](O[C@H]4[C@H](O)[C@@H](O)[C@@H](O[C@H]5[C@H](O)[C@@H](O)[C@@H](O[C@H]6[C@H](O)[C@@H](O)[C@@H](O[C@H]7[C@H](O)[C@@H](O)[C@@H](O[C@H]8[C@H](O)[C@@H](O)[C@@H](O[C@H]9[C@H](O)[C@@H](O)[C@@H](O[C@H]1[C@H](O)[C@H]2O)O[C@@H]9CO)O[C@@H]8CO)O[C@@H]7CO)O[C@@H]6CO)O[C@@H]5CO)O[C@@H]4CO)O[C@@H]3CO`, the compound was called inactive in experiment [1], in experiment [2], in experiment [3], in experiment [5], in experiment [6] and in experiment [7]. The result in [8], in experiment [9], in experiment [12], in experiment [13], in experiment [14] and in experiment [15] was inactive. Further, the compound was called inactive in [16], in experiment [17] and in [18]. Further, the AC50 in experiment [10] is 22.4 µM (active).
With `C=C1CC[C@H](O)C/C1=C/C=C1\CCC[C@]2(C)[C@@H]([C@H](C)/C=C/[C@H](C)C(C)C)CC[C@@H]12`, the compound was called inactive in [1], in [2], in experiment [3], in experiment [4], in experiment [6] and in experiment [7]. Further, the outcome in experiment [8], in experiment [19], in experiment [9], in experiment [11], in [13] and in [14] was inactive. Besides, the call in [15], in experiment [16], in experiment [17] and in [18] was inactive. In addition, the AC50 in experiment [10] was 3.32 µM (active).
On to `COC(=O)c1cccnc1`, for which the outcome in experiment [1], in [2], in experiment [4], in [5], in experiment [6] and in experiment [7] was inactive. Also, the call in experiment [8], in experiment [19], in experiment [9], in experiment [10], in [11] and in experiment [12] was inactive. Also, the result in experiment [13], in experiment [14], in [15], in experiment [16], in experiment [17] and in [18] was inactive.
